Results filed as inconclusive are left out. Active and inactive are the calls of the source. Unless noted, the call rests on the fitted dose curve; in most records, active means well fitted curve in the direction sought with a large enough effect in the repeat runs; inconclusive means weak or mixed curves; inactive means no such curve, though single readings can be large; an effect the other way counts as inactive or inconclusive. Where a SMILES comes first, the peptide text is derived from it.
Columns and labels:
[1] = A CellTox Green Cytotoxicity Assay to monitor cytotoxicity in HepG2 cells - 16 hour (AID 1224876); further: nearly all actives have a fitted effect of over 45% in size
Outline: (§1)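 Using 1536-well format, dye-containing HepG2 suspension was seeded, allowed 5 h at 37 C/5% CO2, dosed by pintool with compounds, positive and negative controls, and imaged for fluorescence across 40 h.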

[2] = qHTS RealTime-Glo MT Cell Viability Assay in HepG2 cells - 32 hour (AID 1224877); further: nearly all actives have a fitted effect of over 55% in size
Outline: (§2)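 Luminescence read-out: viable HepG2 cells reduce a prosubstrate to a NanoLuc substrate, giving a signal proportional to live cell number. Reads taken at 0, 8, 16, 24, 32 and 40 h of compound exposure at 37 C.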

[3] = A CellTox Green Cytotoxicity Assay to monitor cytotoxicity in HepG2 cells - 24 hour (AID 1224878); further: nearly all actives have a fitted effect of over 45% in size
Outline: as §1

[4] = A CellTox Green Cytotoxicity Assay to monitor cytotoxicity in HepG2 cells - 40 hour (AID 1224879); further: nearly all actives have a fitted effect of over 40% in size
Outline: as §1

[5] = qHTS RealTime-Glo MT Cell Viability Assay in HEK293 cells - 0 hour (AID 1224880); further: top concentration of the series differs between compounds; nearly all actives have a fitted effect of over 45% in size
Outline: (§3)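 Viable HEK293 cells reduce a cell-permeant prosubstrate; the product diffuses out and is consumed by NanoLuc in the medium to give light. Compounds went in after a 5 h incubation and plates were read over the treatment course.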

[6] = A CellTox Green Cytotoxicity Assay to monitor cytotoxicity in HEK293 cells - 32 hour (AID 1224881); further: nearly all actives have a fitted effect of over 40% in size
Outline: (§4)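 Fluorescence intensity, read at 0, 8, 16, 24, 32 and 40 h of compound treatment, reflected dye binding to DNA of dead HEK293 cells; compounds (23 nL, DMSO) were added 5 h after plating cells with reagent.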

[7] = A CellTox Green Cytotoxicity Assay to monitor cytotoxicity in HepG2 cells - 0 hour (AID 1224882); further: nearly all actives have a fitted effect of over 35% in size
Outline: as §1

[8] = A CellTox Green Cytotoxicity Assay to monitor cytotoxicity in HepG2 cells - 32 hour (AID 1224883); further: nearly all actives have a fitted effect of over 50% in size
Outline: as §1

[9] = A CellTox Green Cytotoxicity Assay to monitor cytotoxicity in HEK293 cells - 8 hour (AID 1224884); further: nearly all actives have a fitted effect of over 35% in size
Outline: as §4

[10] = qHTS RealTime-Glo MT Cell Viability Assay in HepG2 cells - 16 hour (AID 1224885); further: nearly all actives have a fitted effect of over 50% in size
Outline: as §2

[11] = qHTS RealTime-Glo MT Cell Viability Assay in HEK293 cells - 24 hour (AID 1224886); further: top concentration of the series differs between compounds; nearly all actives have a fitted effect of over 50% in size
Outline: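 Nonlytic real-time viability readout: viable cells convert prosubstrate to NanoLuc substrate, giving luminescence proportional to live cell number. HEK293, 600 cells/well, compound added after 5 h, continuous culture at 37 C.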

[12] = qHTS RealTime-Glo MT Cell Viability Assay in HEK293 cells - 8 hour (AID 1224887); further: top concentration of the series differs between compounds; nearly all actives have a fitted effect of over 50% in size
Outline: as §3

[13] = qHTS RealTime-Glo MT Cell Viability Assay in HepG2 cells - 0 hour (AID 1224889); further: nearly all actives have a fitted effect of over 50% in size
Outline: as §2

[14] = A CellTox Green Cytotoxicity Assay to monitor cytotoxicity in HepG2 cells - 8 hour (AID 1224890); further: nearly all actives have a fitted effect of over 45% in size
Outline: as §1

[15] = qHTS assay to identify small molecule antagonists of the estrogen receptor alpha (ER-alpha) signaling pathway using the BG1 cell line in the presence of 0.1 nM 17-beta-estradiol - cell viability counter screen (AID 1259241); further: nearly all actives have a fitted effect of over 40% in size
Outline: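 VM7Luc4E2 cells (endogenous ER-alpha, 4×ERE-luciferase), hormone-starved 5 days in charcoal-stripped FBS, were treated with compounds plus 0.1 nM 17beta-estradiol for 22 hr at 37C; viability read in same wells as CellTiter-Fluor live-cell protease fluorescence.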

[16] = qHTS assay to identify small molecule antagonists of the androgen receptor (AR) signaling pathway using the MDA cell line in the presence of 0.5 nM R1881 - cell viability counter screen (AID 1259242); further: nearly all actives have a fitted effect of over 45% in size
Outline: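 Viability of MDA-kb2 cells was multiplexed with the luciferase AR readout; after 16 hr with compounds and R1881 at 0.5 nM final, CellTiter-Fluor fluorescence was recorded.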

[17] = molecular target: Estrogen receptor (Homo sapiens) (UniProt P03372); assay: qHTS assay to identify small molecule antagonists of the estrogen receptor alpha (ER-alpha) signaling pathway using the BG1 cell line in the presence of 0.1 nM 17-beta-estradiol (AID 1259244); further: nearly all actives have a fitted effect of over 50% in size
Estrogen receptor (Homo sapiens), sequence (P03372 whole entry, looked up): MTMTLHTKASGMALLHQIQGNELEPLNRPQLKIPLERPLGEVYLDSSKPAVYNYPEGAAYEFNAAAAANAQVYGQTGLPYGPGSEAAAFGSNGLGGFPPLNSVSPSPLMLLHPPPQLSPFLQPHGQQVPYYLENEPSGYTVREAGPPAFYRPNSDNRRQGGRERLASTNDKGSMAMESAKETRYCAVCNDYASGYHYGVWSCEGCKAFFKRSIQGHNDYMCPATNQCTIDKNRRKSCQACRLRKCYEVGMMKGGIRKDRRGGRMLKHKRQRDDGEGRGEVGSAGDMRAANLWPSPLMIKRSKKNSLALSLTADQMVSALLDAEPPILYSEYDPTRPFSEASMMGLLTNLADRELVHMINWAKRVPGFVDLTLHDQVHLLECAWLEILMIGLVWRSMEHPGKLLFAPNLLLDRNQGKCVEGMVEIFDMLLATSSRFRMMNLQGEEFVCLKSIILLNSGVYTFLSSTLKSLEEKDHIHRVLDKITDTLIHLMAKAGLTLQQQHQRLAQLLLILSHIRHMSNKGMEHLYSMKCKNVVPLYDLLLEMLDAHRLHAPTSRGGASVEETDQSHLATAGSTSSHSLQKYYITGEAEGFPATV
Outline: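 Estradiol at 0.1 nM (final) stimulates the endogenous ER-alpha of VM7Luc4E2 cells carrying an ERE-driven luciferase; compounds are co-incubated 22 h at 37C and luciferase output quantified by luminescence.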

[18] = A CellTox Green Cytotoxicity Assay to monitor cytotoxicity in HEK293 cells - 16 hour (AID 1224888); further: nearly all actives have a fitted effect of over 35% in size
Outline: as §4

[19] = molecular target: Androgen receptor (Homo sapiens) (UniProt P10275); assay: qHTS assay to identify small molecule antagonists of the androgen receptor (AR) signaling pathway using the MDA cell line in the presence of 0.5 nM R1881 (AID 1259243); further: nearly all actives have a fitted effect of over 50% in size
Androgen receptor (Homo sapiens), sequence (P10275 whole entry, looked up): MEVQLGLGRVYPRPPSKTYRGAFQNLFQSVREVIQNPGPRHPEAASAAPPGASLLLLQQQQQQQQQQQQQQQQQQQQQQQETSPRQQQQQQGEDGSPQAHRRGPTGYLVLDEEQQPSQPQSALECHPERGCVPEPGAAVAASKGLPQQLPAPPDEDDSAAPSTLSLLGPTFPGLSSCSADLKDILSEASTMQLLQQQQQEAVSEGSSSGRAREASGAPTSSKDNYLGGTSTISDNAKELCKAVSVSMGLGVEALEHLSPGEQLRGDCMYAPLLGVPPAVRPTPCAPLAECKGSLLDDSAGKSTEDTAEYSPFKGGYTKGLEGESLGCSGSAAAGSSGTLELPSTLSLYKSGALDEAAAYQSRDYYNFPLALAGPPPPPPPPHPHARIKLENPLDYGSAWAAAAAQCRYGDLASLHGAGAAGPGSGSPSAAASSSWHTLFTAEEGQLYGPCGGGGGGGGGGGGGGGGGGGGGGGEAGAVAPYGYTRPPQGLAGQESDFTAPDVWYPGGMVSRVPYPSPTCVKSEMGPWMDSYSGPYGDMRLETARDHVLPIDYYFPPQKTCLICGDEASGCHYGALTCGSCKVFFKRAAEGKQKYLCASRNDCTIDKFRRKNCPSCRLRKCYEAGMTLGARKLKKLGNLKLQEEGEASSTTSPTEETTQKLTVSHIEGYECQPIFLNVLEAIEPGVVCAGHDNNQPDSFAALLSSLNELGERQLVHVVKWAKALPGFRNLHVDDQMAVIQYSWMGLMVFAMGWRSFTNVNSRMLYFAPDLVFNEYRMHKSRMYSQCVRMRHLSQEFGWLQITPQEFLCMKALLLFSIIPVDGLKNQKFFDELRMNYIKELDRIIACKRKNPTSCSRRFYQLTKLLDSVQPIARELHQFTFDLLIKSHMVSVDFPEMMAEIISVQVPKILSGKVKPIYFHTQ
Outline: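 Reporter cells cultured without CO2 receive test chemicals, then 0.5 nM R1881 final; after 16 hr at 37C, ONE-Glo is added and light output recorded.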

[20] = qHTS assay to identify small molecule phospholipidosis (PLD) inducers (AID 1259344; active means well fitted curve in the direction sought with a large enough effect; an effect the other way counts as inactive or inconclusive)
Outline: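 Phospholipidosis is scored by imaging LipidTOX-stained pits in HepG2 cells exposed to compound for 24 h at 37 C; pit counts and integrated intensities per well and per cell serve as outputs.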
On the % scale 0 is the no-effect control and ±100 the full control effect.

Cc1ccc(N)cc1S(=O)(=O)O
inactive: Potency [1] | outcome [2] | Potency [3] | Potency [4] | Potency [5] | Potency [6] | Potency [7] | Potency [8] | Potency [9] | outcome [10] | Potency [11] | Potency [12] | Potency [13] | Potency [14] | outcome [15] | outcome [16] | outcome [17]

CSc1cnccn1
inactive: Potency [1] | outcome [2] | Potency [3] | Potency [4] | Potency [5] | Potency [6] | Potency [7] | Potency [8] | outcome [10] | Potency [11] | Potency [12] | Potency [18] | Potency [13] | Potency [14] | outcome [15] | outcome [16] | outcome [17]

CC(=O)N[C@@H](CO)C(=O)N[C@@H](CC(=O)O)C(=O)N[C@@H](CCCCN)C(=O)N1CCC[C@H]1C(=O)O (Ac-SDKP-OH)
inactive: Potency [1] | outcome [2] | Potency [3] | Potency [4] | Potency [5] | Potency [6] | Potency [7] | Potency [8] | Potency [9] | outcome [10] | Potency [11] | Potency [18] | Potency [13] | Potency [14] | outcome [15] | Potency [19]

C=C(C)c1cccc(C(C)(C)N=C=O)c1
inactive: Potency [1] | outcome [2] | Potency [3] | Potency [4] | Potency [5] | Potency [6] | Potency [7] | Potency [8] | outcome [10] | Potency [11] | Potency [12] | Potency [18] | Potency [13] | Potency [14] | outcome [15] | outcome [16] | outcome [17]

O=C(Cn1ccnc1[N+](=O)[O-])NCc1ccccc1
inactive: Potency [1] | outcome [2] | Potency [3] | Potency [4] | Potency [5] | Potency [6] | Potency [7] | Potency [8] | Potency [9] | outcome [10] | Potency [11] | Potency [12] | Potency [18] | Potency [13] | Potency [14] | outcome [15] | outcome [17] | outcome [20]

C=CCCCC
inactive: Potency [1] | outcome [2] | Potency [3] | Potency [4] | Potency [5] | Potency [6] | Potency [7] | Potency [8] | Potency [9] | outcome [10] | Potency [11] | Potency [12] | Potency [18] | Potency [13] | Potency [14] | outcome [15] | outcome [17]

CC1=C(C(=O)O)N2C(=O)[C@@H](NC(=O)[C@H](N)c3ccccc3)[C@H]2SC1
inactive: Potency [1] | outcome [2] | Potency [3] | Potency [4] | Potency [5] | Potency [6] | Potency [7] | Potency [8] | Potency [9] | outcome [10] | Potency [11] | Potency [18] | Potency [13] | Potency [14] | outcome [15] | outcome [16] | outcome [20]

C=CCN1C[C@H](C(=O)N(CCCN(C)C)C(=O)NCC)C[C@@H]2c3cccc4[nH]cc(c34)C[C@H]21
inactive: Potency [1] | outcome [2] | Potency [3] | Potency [4] | Potency [5] | Potency [6] | Potency [7] | Potency [8] | Potency [9] | outcome [10] | Potency [11] | Potency [12] | Potency [18] | Potency [13] | Potency [14] | outcome [15] | outcome [17]

C=CCSSCCC
inactive: Potency [1] | outcome [2] | Potency [3] | Potency [4] | Potency [5] | Potency [6] | Potency [7] | Potency [8] | Potency [9] | outcome [10] | Potency [18] | Potency [13] | Potency [14] | outcome [15]

O=C(O)CSCC(=O)NC1CCSC1=O (stereo not drawn)
inactive: Potency [1] | outcome [2] | Potency [3] | Potency [4] | Potency [5] | Potency [6] | Potency [7] | Potency [8] | Potency [9] | outcome [10] | Potency [11] | Potency [12] | Potency [18] | Potency [13] | Potency [14] | outcome [15] | Potency [19] | PLD induction [20] 5.58% [at 7.66 µM]

O=S(=O)(O)c1ccc2c(N=Nc3ccc(S(=O)(=O)O)c4ccccc34)c(O)c(S(=O)(=O)O)cc2c1
inactive: cytotoxicity increase [1] -11.6% [at 6.97 µM] | activity change, negative = cytotoxic [2] -3.7% [at 6.97 µM] | cytotoxicity [3] -12.7% [at 6.97 µM] | cytotoxicity increase [4] -16.2% [at 6.97 µM] | activity change, negative = cytotoxicity [5] 7.55% [at 6.97 µM] | cytotoxicity increase [6] 8.52% [at 6.97 µM] | cytotoxicity [7] -11.5% [at 6.97 µM] | cytotoxicity increase [8] -12.7% [at 6.97 µM] | cytotoxicity increase [9] 7.19% [at 6.97 µM] | activity change, negative = cytotoxic [10] 0.447% [at 6.97 µM] | activity change, negative = cytotoxicity [11] 5.55% [at 6.97 µM] | activity change, negative = cytotoxicity [12] 2.74% [at 6.97 µM] | activity change [18] 8.43% [at 6.97 µM, stronger effect = higher value] | activity change, negative = cytotoxicity [13] 7.14% [at 6.97 µM] | cytotoxicity increase [14] -1.78% [at 6.97 µM] | activity change, negative = cytotoxicity [15] -26.3% [at 8.39 µM] | viability change, negative = cytotoxic [16] -14.9% [at 8.39 µM] | outcome [20]

O=NN(CCCl)C(=O)NC1CCCCC1
inactive: Potency [1] | outcome [2] | Potency [3] | Potency [4] | Potency [5] | Potency [6] | Potency [7] | Potency [8] | Potency [9] | outcome [10] | Potency [11] | Potency [12] | Potency [18] | Potency [13] | Potency [14] | outcome [15] | outcome [16] | outcome [20]

N#CCC(=O)NN
inactive: Potency [1] | outcome [2] | Potency [3] | Potency [4] | Potency [5] | Potency [6] | Potency [7] | Potency [8] | Potency [9] | outcome [10] | Potency [11] | Potency [12] | Potency [18] | Potency [13] | Potency [14] | outcome [15] | outcome [20]

O=C1CCCCO1
inactive: Potency [1] | outcome [2] | Potency [3] | Potency [4] | Potency [5] | Potency [6] | Potency [7] | Potency [8] | outcome [10] | Potency [11] | Potency [12] | Potency [18] | Potency [13] | Potency [14] | outcome [15] | outcome [16] | outcome [17]

— PubChem BioAssay (Tox21)
